More than one record can exist for a structure, and the calls need not agree. Activity calls are given as the source filed them. How the source made its calls: active means hit-call score of the fitted dose curve at least 0.9, where 1 is the maximum; inactive means score below 0.9.

Read-out in this experiment: catalase (CAT), CAT (gene 847)
Nature of the experiment: LTEA_HepaRG_CAT: Life Technologies and Expression Analysis (LTEA) Assay for catalase (CAT) using HepaRG (AID 2283452).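 On AC50: TaqMan qRT-PCR signal normalized to ACTB GAPDH and POLR2A housekeeping genes.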 The following applies: mRNA level, 48 h; actives raise or lower the signal. On the procedure:
LTEA_HepaRG is a cell based, multiplexed-readout assay that uses HepaRG, a human liver cell line, with measurements taken at 48 hours after chemical dosing on a 96-well plate.LTEA_HepaRG_CAT is one of 102 assay component(s) measured in the LTEA HepaRG cell culture assay. It is a marker of Oxidative Stress.Data from the assay component LTEA_HepaRG_CAT was analyzed into 1 endpoint. This assay endpoint, LTEA_HepaRG_CAT, was analyzed with bidirectional fitting relative to DMSO as the negative control and baseline of activity. Using a type of inducible reporter, measures of mRNA induction for gain or loss-of-signal activity can be used to understand regulation of transcription factor activity. To generalize the intended target to other relatable targets, this assay endpoint is annotated to the catalase intended target family, where the subfamily is oxidative stress.
A total of 1060 chemcials from the ToxCast library were tested in eight-point concentration-response experiments. Cell culture and cytotoxicity assays were conducted at Thermo Fisher Scientific's Custom Services facility (Madison, WI). A single lot of human HepaRG cells (Thermo Fisher Scientific, Frederick, MD) was used for the cell culture experiments. 96-well format collagen type I coated plates of human HepaRG cells were prepared using established methods. Briefly, cryopreserved HepaRG cells were thawed, plated at a density of approximately 100,000 cells/well in HepaRG Thaw, Plate, and General Purpose media (HPRG770, Thermo Fisher Scientific), and incubated for 48 hours. 0.5% DMSO was selected as vehicle control to balance the requisite need of DMSO in HepaRG cultures to maintain differentiation (for example, baseline metabolism, proportions of hepatocytes vs. cholangiocytes), while enabling further hepatic receptor pathway activation (for example, PXR and CAR) in response to chemical exposure. 48 hours after plating, the culture medium was replaced with HepaRG Serum-Free Incudtion Media. Cells were exposed to each test chemical in duplicate and maintained in CO2 incubators for another 48 hours. Chemical plates were thawed to room temperature and 200x concentrations of treatment groups were prepared. 8-point conentration-reponse curves were made with the highest exposure at 100 uM, followed by half-log dilutions, all in 0.5% DMSO. Each test plate contained variouse controls, induction positive controls (1mM phenobarbital), cytotoxicity positive controls ([…] aflatoxin B1), vehicle controls (0.5% DMSO), and total lysis controls (0.5% DMSO). Cell morphology images were taken using an Essen IncuCyte FLR automated microscope, with six 96-well plates imaged in about 24 minutes. Images were captured and exported and JPEG files. Spent culture media was transfered to black-well plates for the LDH assay, and remaining media was sorted at -80 C for later use. Cells were treated with RLT buffer and frozen until shipped for gene expression analysis. Total RNA was isolated from the cell suspension in 75 uL of Buffer RLT (Qiagen, Germantown, MD 20874) by Quintiles/Expression Analysis (Durham, NC) using a custom isolation procedure. Total RNA from each plate well was transferred to a preamplification plate. Fluidigm's 96.96 Dynamic ArrayTM (Fluidigm, Amsterdam, the Netherlands) technology was used for gene expression analyses by quantitative reverse transcription polymerase chain reaction (qRT-PCR, performed by Quintiles/Expression Analysis, Durham, NC)89. Standard TaqManTM Assays (Applied Biosystems/ThermoFisher Scientific, Foster City, CA) were used to assess the expression of 93 genes selected based on their selectivity and sensitivity to important hepatic receptors known to be modulated by environmental chemicals; importance in human hepatocyte functionality; and hepatotoxicity. […]
Consider `CC(=O)[O][Hg][c]1ccccc1`, for which the AC50 (in general, the midpoint of the concentration-response curve, whichever way the signal moves) was 13.3 µM (active).
Consider `CCC(=O)C(CC(C)N(C)C)(c1ccccc1)c1ccccc1` (configuration not stated), for which the result was inactive.
Still for that read-out and setting: under `Cn1sc(Cl)cc1=O` stands “inactive”.
With `Oc1cccc2cccnc12`, the result was inactive.
As for `ClCC(Cl)CCl`, the result was inactive.
`C=CC(=O)OCCCCCC(C)C`: the call was inactive.
The same measure, in the same setting: under `COc1cc(-c2ccc(N)c(OC)c2)ccc1N` stands “inactive”; under `CC(C)(C)c1cc(O)ccc1O`, “inactive”.
Regarding `O=C(O)C(F)(F)C(F)(F)C(F)(F)C(F)(F)C(F)(F)C(F)(F)F`, the compound was called inactive.
In the case of `CC(C)(OO)c1ccccc1`, the compound was called inactive.
As for `CC(C)(C)CC(C)(C)c1ccc(O)cc1`, the AC50 was 2.44 µM (active).
For `CN(C)N=O`, the call was inactive.
Regarding `CCOP(=S)(OCC)Oc1nc(Cl)c(Cl)cc1Cl`, the call was inactive.
On to `O=c1[nH]c(=O)[nH]c(=O)[nH]1`, for which the compound was called inactive.
On to `O=C(Nc1ccc2[nH]ccc2c1)c1cc2cc(F)ccc2n1Cc1cccc(F)c1`, for which the AC50 is 25.1 µM (active).
Turning to `O=C1C2(Cl)C3(Cl)C4(Cl)C(Cl)(Cl)C5(Cl)C3(Cl)C1(Cl)C5(Cl)C24Cl` (configuration not stated), the AC50 was 93.5 µM (active).
For `O=C(O)C(Cl)(Cl)Cl`, the result was inactive and the AC50 is 0.207 µM (active).
Turning to `CCCCCCCCc1ccc(O)cc1`, the outcome was inactive.
On the same count and under the same terms, under `CCOP(=S)(OCC)SCSP(=S)(OCC)OCC` stands “inactive”.
With `Cc1ccccc1N`, the result was inactive.
Take `CC(C)(c1ccccc1)c1ccc(O)c(C(C)(C)c2ccccc2)c1`: the AC50 was 60.7 µM (active).
The same measure, in the same setting: under `C[C@@H]1C[C@@H]([C@H](O)CC2CC(=O)NC(=O)C2)C(=O)[C@@H](C)C1` stands 12.4 µM (active).
With `CC12CC1(C)C(=O)N(c1cc(Cl)cc(Cl)c1)C2=O` (configuration not stated), the compound was classed as inactive.
`NC(=O)O`: the outcome was inactive.
For `CCN1CCC2(CC1)COc1cc3c(cc12)N(C(=O)c1ccc(-c2ccc(-c4nnc(C)o4)cc2C)cc1)CC3`, the AC50 was 21.1 µM (active).
Regarding `O=[N+]([O-])c1ccc(O)c([N+](=O)[O-])c1`, the AC50 is 13.2 µM (active).
`O=C(O)C(F)(F)C(F)(F)C(F)(F)C(F)(F)C(F)(F)C(F)(F)C(F)(F)C(F)(F)C(F)(F)C(F)(F)F`: the outcome was inactive.
On to `C[C@]12CCC(=O)C[C@@H]1CC[C@@H]1[C@@H]2CC[C@]2(C)[C@@H](O)CC[C@@H]12`, for which the outcome was inactive.
In the case of `C=C(C)C(=O)[O][Sn]([CH2]CCC)([CH2]CCC)[CH2]CCC`, the compound was called inactive.
`ClC1(Cl)C2(Cl)C3(Cl)C4(Cl)C(Cl)(Cl)C5(Cl)C3(Cl)C1(Cl)C5(Cl)C24Cl` (configuration not stated): the compound was classed as inactive.
On to `CCC(C)(C)c1ccc(O)c(C(C)(C)CC)c1`, for which the compound was called inactive.
